Experimental data reported in PubChem BioAssay (NCI).
This is part of a sample that, as a whole, favours compounds with a hit. Of some 79,000 tested, about 15% had one in any assay. Unmarked numbers belong to inactive results. Activity calls are given as the source filed them. No stated cut-off is given here; in the data, active means growth inhibition above about 70%; inactive means the rest.

What was measured:
[1] = NCI Yeast Anticancer Drug Screen. Data for the rad50 strain (AID 155);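 further: 0% = growth of vehicle-only cultures of the same strain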; conditions: S. cerevisiae rad50 strain growth inhibition; at 50.0 µM; stronger effect = higher value
Method in brief: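 Compounds were tested on a yeast strain with an engineered DNA damage repair alteration; the reported value is growth inhibition normalised to vehicle treatment.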

[2] = NCI Yeast Anticancer Drug Screen. Data for the mec2-1 strain (AID 157); conditions: S. cerevisiae mec2-1 strain, at 50.0 µM, stronger effect = higher value
Method in brief: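 Each compound was tested on mec2-1 yeast, a strain altered in DNA damage repair or cell cycle control. Growth inhibition is reported relative to vehicle.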

[3] = NCI Yeast Anticancer Drug Screen. Data for the sgs1 mgt1 strain (AID 161);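 further: 0% = growth of cultures given vehicle only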; conditions: S. cerevisiae sgs1 mgt1 strain, at 50.0 µM, stronger effect = higher value
Method in brief: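 Genetically altered yeast, compound exposure, growth inhibition relative to vehicle.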

[4] = NCI Yeast Anticancer Drug Screen. Data for the cln2 rad14 strain (AID 165);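 further: 0% = growth equal to vehicle treated cultures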; conditions: S. cerevisiae cln2 rad14 strain, at 50.0 µM, stronger effect = higher value
Method in brief: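 Test compounds were added to cln2 rad14 yeast cultures; inhibition of growth was then determined by comparison with vehicle treatment.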

[5] = NCI Yeast Anticancer Drug Screen. Data for the bub3 strain (AID 167); conditions: S. cerevisiae bub3 mutant strain, at 50.0 µM, stronger effect = higher value
Method in brief: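 Growth of a checkpoint-deficient yeast mutant is measured after compound exposure. Values represent inhibition relative to vehicle.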

[6] = NCI Yeast Anticancer Drug Screen. Data for the mlh1 rad18 strain (AID 175); conditions: S. cerevisiae mlh1 rad18 strain growth inhibition; at 50.0 µM; stronger effect = higher value
Method in brief: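 Inhibition values reflect reduced growth of mutant yeast versus vehicle-treated controls following compound exposure; the mutations affect DNA damage repair.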

O=C(CCc1ccccc1)n1cccc1CO
growth inhibition [1]: -10.1% | growth inhibition [2]: -21.1% | growth inhibition [3]: -6.85% | growth inhibition [4]: 17.9% | growth inhibition [5]: 16.2% | growth inhibition [6]: 1.35%

COC(=O)c1ccc(C(=O)OC)c2nc3ccccc3nc12
growth inhibition [1]: 13.1% | growth inhibition [2]: 9.35% | growth inhibition [3]: 8.45% | growth inhibition [4]: 8.9% | growth inhibition [5]: 15.1% | growth inhibition [6]: 7.6%

COc1ccc(N2C(=O)CC(c3cc(OC)c(OC)c(OC)c3)CC2=O)cc1
growth inhibition [1]: -3.7% | growth inhibition [2]: -20.5% | growth inhibition [3]: 10.4% | growth inhibition [4]: 3.1% | growth inhibition [5]: 8.25% | growth inhibition [6]: -2.75%

C/C(=N/NC(=S)N1CCCCC1)c1ccccc1O
growth inhibition [1]: -17.4% | growth inhibition [2]: -41.7% | growth inhibition [3]: 1.55% | growth inhibition [4]: 4.4% | growth inhibition [5]: -10.6% | growth inhibition [6]: -5.75%

OCCCCC1COC(c2ccccc2)O1 (stereo unspecified)
growth inhibition [1]: 2.55% | growth inhibition [2]: -14.6% | growth inhibition [3]: -10.9% | growth inhibition [4]: -35% | growth inhibition [5]: -16.6% | growth inhibition [6]: 1.1%

O=Nc1ccc(O)cc1O
growth inhibition [1]: 16.9% | growth inhibition [2]: 2.5% | growth inhibition [3]: 1.15% | growth inhibition [4]: -38.6% | growth inhibition [5]: 33.3% | growth inhibition [6]: 19.1%

Nc1c(Cl)cc(Cl)cc1C(=O)O
growth inhibition [1]: -5.05% | growth inhibition [2]: -10.5% | growth inhibition [3]: 0.35% | growth inhibition [4]: -28.7% | growth inhibition [5]: -11.2% | growth inhibition [6]: -16.1%

O=c1c2ccccc2oc2nc3ccc(Cl)cc3n12
growth inhibition [1]: -6.3% | growth inhibition [2]: -7.5% | growth inhibition [3]: 0.45% | growth inhibition [4]: -30.9% | growth inhibition [5]: 10.6% | growth inhibition [6]: -1.85%

c1ccc2c3c(ccc2c1)OCCOCCOc1ccc2ccccc2c1-3
growth inhibition [1]: 76.7% (active) | growth inhibition [2]: 84.8% (active) | growth inhibition [3]: 76.5% (active) | growth inhibition [4]: 8.5% | growth inhibition [5]: 91.9% (active) | growth inhibition [6]: 86% (active)

CN(C)C1=c2c(=O)n(C)c(=O)n(C)c2=NC2C=CC=CN12 (stereo unspecified)
growth inhibition [1]: 10.8% | growth inhibition [2]: 13.6% | growth inhibition [3]: 17.4% | growth inhibition [4]: 4.15% | growth inhibition [5]: 15% | growth inhibition [6]: 22.6%

COc1ccc(-n2[nH]nc(C(N)=O)c2=O)cc1
growth inhibition [1]: 7.6% | growth inhibition [2]: -2.5% | growth inhibition [3]: -33.4% | growth inhibition [4]: -22.6% | growth inhibition [5]: -24.6% | growth inhibition [6]: -65%

ClC(Cc1ccccc1)(c1ccccc1)c1ccccc1
growth inhibition [1]: -26.6% | growth inhibition [2]: 13.5% | growth inhibition [3]: -0.8% | growth inhibition [4]: -26.9% | growth inhibition [5]: 13.8% | growth inhibition [6]: -3.6%

CCCOC(=O)CCCC1=NC2=CC=CC3=NC(C)=NC(=N1)N23
growth inhibition [1]: -10.3% | growth inhibition [2]: -3.4% | growth inhibition [3]: -7.45% | growth inhibition [4]: -45.1% | growth inhibition [5]: -38.1% | growth inhibition [6]: -7.45%

CC(N)CCN (stereo unspecified)
growth inhibition [1]: 3.7% | growth inhibition [2]: 11.2% | growth inhibition [3]: -5.55% | growth inhibition [4]: 10.8% | growth inhibition [5]: 12.1% | growth inhibition [6]: 1.55%

COc1ccc(S(=O)(=O)N/N=C/c2cc(I)cc([N+](=O)[O-])c2O)cc1
growth inhibition [1]: 15.1% | growth inhibition [2]: 0.6% | growth inhibition [3]: 9.85% | growth inhibition [4]: 8% | growth inhibition [5]: -3.85% | growth inhibition [6]: 2.5%

COC(=O)c1nc2c(n(C)/c1=N/C(=O)Nc1ccccc1)CCCC2
growth inhibition [1]: 61.5% | growth inhibition [2]: -2.9% | growth inhibition [3]: 4.25% | growth inhibition [4]: -7.65% | growth inhibition [5]: 4.65% | growth inhibition [6]: -50.6%

N/C(CC/C(N)=N\O)=N\O
growth inhibition [1]: -1.95% | growth inhibition [2]: -15.8% | growth inhibition [3]: -11.2% | growth inhibition [4]: -4.9% | growth inhibition [5]: 1.1% | growth inhibition [6]: -1.7%

C=Cc1ccccc1NC(C(=O)O)c1ccccc1 (stereo unspecified)
growth inhibition [1]: 18.8% | growth inhibition [2]: -5.05% | growth inhibition [3]: -0.8% | growth inhibition [4]: 18.6% | growth inhibition [5]: 7.2% | growth inhibition [6]: 1.35%

CC(C(=O)O)N(C)C(=O)OCc1ccccc1 (stereo unspecified)
growth inhibition [1]: -3.95% | growth inhibition [2]: -21.1% | growth inhibition [3]: 1.55% | growth inhibition [4]: -18.8% | growth inhibition [5]: -11.8% | growth inhibition [6]: -4.5%

COc1cc2cc(-c3ccccn3)nc(N)c2cc1OC
growth inhibition [1]: 29.2% | growth inhibition [2]: 9.35% | growth inhibition [3]: 39.5% | growth inhibition [4]: 2.55% | growth inhibition [5]: -1.5% | growth inhibition [6]: 9.95%

O=C(c1ccccc1)C(CBr)C(Br)c1ccccc1 (stereo unspecified)
growth inhibition [1]: -17.4% | growth inhibition [2]: 24.7% | growth inhibition [3]: 10.1% | growth inhibition [4]: -24.8% | growth inhibition [5]: 16.9% | growth inhibition [6]: 1.75%

O=C(CN(Cc1ccccc1)Cc1ccccc1)NC(=O)c1ccccc1
growth inhibition [1]: 4.5% | growth inhibition [2]: -7.9% | growth inhibition [3]: 8.45% | growth inhibition [4]: -36.4% | growth inhibition [5]: 9.55% | growth inhibition [6]: -10.4%

CCCC(=O)OCCCCC1CCCO1 (stereo unspecified)
growth inhibition [1]: 13.2% | growth inhibition [2]: 3.6% | growth inhibition [3]: 8.75% | growth inhibition [4]: 14% | growth inhibition [5]: 5.45% | growth inhibition [6]: 11.6%

CCCCOc1cc2c(cc1C(C)c1ccccc1)OCO2 (stereo unspecified)
growth inhibition [1]: -0.35% | growth inhibition [2]: -3.95% | growth inhibition [3]: -4.05% | growth inhibition [4]: 2.8% | growth inhibition [5]: 15.8% | growth inhibition [6]: 14.8%

COC(=O)/C(=N\N)C(C(=O)C(=O)Nc1cc(Cl)ccc1Cl)c1nc2ccc([N+](=O)[O-])cc2[nH]c1=O (stereo unspecified)
growth inhibition [1]: 13.1% | growth inhibition [2]: 6.6% | growth inhibition [3]: -6.15% | growth inhibition [4]: -20.2% | growth inhibition [5]: 25.9% | growth inhibition [6]: 12.7%

O=C1c2ccccc2C(=O)c2nc3ccc(Cl)cc3cc21
growth inhibition [1]: -12.3% | growth inhibition [2]: -18.4% | growth inhibition [3]: 1.35% | growth inhibition [4]: 21.3% | growth inhibition [5]: -12.5% | growth inhibition [6]: -10.8%

CCOc1ccccc1/C=N/NS(=O)(=O)c1ccc([N+](=O)[O-])cc1
growth inhibition [1]: -19.2% | growth inhibition [2]: -23.1% | growth inhibition [3]: 2.55% | growth inhibition [4]: -18.6% | growth inhibition [5]: 12.9% | growth inhibition [6]: -14.2%

C/C(=N\N=C(\Cc1ccccc1)c1ccccc1)c1ccccc1
growth inhibition [1]: 1.7% | growth inhibition [2]: 3.95% | growth inhibition [3]: -11.6% | growth inhibition [4]: -25.2% | growth inhibition [5]: -1.65% | growth inhibition [6]: 2.8%

CCOc1ccc(C2=NNC(=O)CC2)cc1
growth inhibition [1]: 26% | growth inhibition [2]: -8.55% | growth inhibition [3]: -9.15% | growth inhibition [4]: 14.3% | growth inhibition [5]: 13.9% | growth inhibition [6]: 17.6%

CC(=O)NNC(=S)N/C=C(\C#N)c1nc2ccccc2s1
growth inhibition [1]: 22.2% | growth inhibition [2]: 12.2% | growth inhibition [3]: -17.2% | growth inhibition [4]: 18.4% | growth inhibition [5]: -10.7% | growth inhibition [6]: 12.1%

CCCc1cc(=O)n(CCCc2ccccc2)c(=O)n1CCCc1ccccc1
growth inhibition [1]: 10.3% | growth inhibition [2]: -8.7% | growth inhibition [3]: -8.95% | growth inhibition [4]: -36.1% | growth inhibition [5]: -3.65% | growth inhibition [6]: 16%

CN1CC2(CO)C(c3ccccn3)N(C)C(c3ccccn3)C(CO)(C1)C2O (stereo unspecified)
growth inhibition [1]: 2.5% | growth inhibition [2]: 16.4% | growth inhibition [3]: -10.7% | growth inhibition [4]: -6.2% | growth inhibition [5]: -0.6% | growth inhibition [6]: 10.8%

COc1c(CC=C(C)C)c(O)c(C(CC(C)C)c2c(O)c(CC=C(C)C)c(O)c(C(C)=O)c2O)c(O)c1C(C)=O (stereo unspecified)
growth inhibition [1]: 32.9% | growth inhibition [2]: 41.5% | growth inhibition [3]: 34% | growth inhibition [4]: 41.3% | growth inhibition [5]: 38.5% | growth inhibition [6]: 31.1%

COc1cc2cc[n+]3c(C)c4ccc(OC)c(OC)c4cc3c2cc1OC (tested in a mixture with another compound)
growth inhibition [1]: -4.15% | growth inhibition [2]: 17.2% | growth inhibition [3]: -5.3% | growth inhibition [4]: -10.8% | growth inhibition [5]: -3.55% | growth inhibition [6]: 6.65%

CC1=C(C)C(=O)c2c(OC(=O)c3ccccc3)ccc(OC(=O)c3ccccc3)c2C1=O
growth inhibition [1]: -18.8% | growth inhibition [2]: 7.7% | growth inhibition [3]: 19.3% | growth inhibition [4]: -18.7% | growth inhibition [5]: -1.2% | growth inhibition [6]: -13.8%

CCCC(O)(Cc1ccccc1)c1ccccc1 (stereo unspecified)
growth inhibition [1]: -39% | growth inhibition [2]: -25.5% | growth inhibition [3]: -15.2% | growth inhibition [4]: -3.45% | growth inhibition [5]: -15.2% | growth inhibition [6]: -14%

Cc1ccc2sc3cc(=O)cc(C)c-3nc2c1
growth inhibition [1]: 14.7% | growth inhibition [2]: 0.7% | growth inhibition [3]: -15.1% | growth inhibition [4]: 8.35% | growth inhibition [5]: 38.4% | growth inhibition [6]: 25.4%

Cc1ccc(NC(=O)OCC(COc2ccc(Cl)cc2Cl)OC(=O)Nc2ccc(C)cc2)cc1 (stereo unspecified)
growth inhibition [1]: -27.8% | growth inhibition [2]: -24.9% | growth inhibition [3]: -0.55% | growth inhibition [4]: 16.1% | growth inhibition [5]: 11.2% | growth inhibition [6]: 9.05%

CC1=CC(CO)C2C(=O)NC(=O)C2C1C (stereo unspecified)
growth inhibition [1]: 7.2% | growth inhibition [2]: -6.15% | growth inhibition [3]: -9.75% | growth inhibition [4]: -39.5% | growth inhibition [5]: -17.1% | growth inhibition [6]: 7.7%

O=C(N/N=C\c1c[nH]c2ccccc12)N/N=C/c1c[nH]c2ccccc12
growth inhibition [1]: -4.05% | growth inhibition [2]: -21.4% | growth inhibition [3]: -7.25% | growth inhibition [4]: -11.2% | growth inhibition [5]: -3.45% | growth inhibition [6]: -37.9%

C=C1C(=O)O[C@@H]2/C=C(\C)CC/C=C(/COC(C)=O)C[C@@H](OC(C)=O)[C@@H]12
growth inhibition [1]: 7.4% | growth inhibition [2]: -28.2% | growth inhibition [3]: 20.1% | growth inhibition [4]: 0.35% | growth inhibition [5]: -1.4% | growth inhibition [6]: -30.1%
